High-throughput results: PubChem BioAssay, NMMLSC
MEP2-GFP yeast – alters MEP2-GFP fluorescence in TOR pathway yeast screen; S. cerevisiae MEP2-GFP strain, flow cytometry GFP, 3 h; 100% = DMSO control level; GFP response vs DMSO, % at 10 µM; hit rate 0.51% among 330,000;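 active = GFP response versus DMSO above a set limit, roughly screen mean plus 3 SD, cut at about 180% in these data; inconclusive = fewer than 70 cells counted for a yeast strain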;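 note: median GFP fluorescence of the barcode-gated MEP2-GFP cells per well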
AGP1 TOR yeast – modulators of TOR pathway AGP1-GFP in S. cerevisiae; S. cerevisiae AGP1-GFP multiplex flow cytometry, 3 h; GFP as percent of DMSO wells; GFP response vs DMSO, % at 10 µM; hit rate 0.02% among 320,000; AID 2066;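 active = GFP response relative to DMSO above a set limit, near screen average plus 3 SD, cut at about 150% in these data; inconclusive = fewer than 70 cells counted for the yeast strain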;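 note: median GFP channel fluorescence of the gated AGP1 strain per well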
RPL19A TOR yeast – alters RPL19A-GFP fluorescence in TOR pathway yeast screen. S. cerevisiae RPL19A-GFP strain, flow cytometry, 3 h; stronger effect = lower value. percent response vs DMSO, % at 10 µM. hit rate 0.3% among 330,000. AID 2025;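 active = percent response vs DMSO below 50%; inconclusive = fewer than 70 events counted for the yeast strain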;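 note: median channel GFP fluorescence of the barcoded RPL19A-GFP strain; lower means less RPL19A-GFP as with rapamycin TOR inhibition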
LAP4 TOR yeast – alters LAP4-GFP fluorescence in TOR pathway yeast screen. S. cerevisiae LAP4-GFP multiplex, flow cytometry GFP, 3 h; median GFP as percent of DMSO wells. GFP response vs DMSO, % at 10 µM. hit rate 0.34% among 320,000. AID 2023;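 active = GFP response vs DMSO above a set limit, about the screen mean plus 3 SD, cut at about 150% in these data; inconclusive = under 70 cell events counted for the yeast strain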
CIT2 TOR yeast – modulators of TOR pathway CIT2-GFP in S. cerevisiae | GFP response vs DMSO, % at 10 µM | AID 2029 | S. cerevisiae CIT2-GFP strain, flow cytometry, 3 h; 100 means same as DMSO wells | hit rate 0.065% among 320,000;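 active = GFP response relative to DMSO above a set limit, near the screen mean plus 3 SD, cut at about 150% in these data; inconclusive = Fewer than 70 cells measured for a yeast strain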;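 note: ratio of well median GFP fluorescence to mean of DMSO wells on the plate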
Each line names hits and unclear results; the compound was inactive in the other large screens; ! = not active in a repeat; [ ] = dose if it differs, or a comment. Compounds with a hit are over-represented: about 0.93% of the library has one in this group of screens.

CC(=O)c1ccc(S(=O)(=O)Nc2cccc(-c3cn4c(n3)SCC4)c2)cc1	none
CCOc1ccccc1C(=O)N(Cc1cccs1)C1CCS(=O)(=O)C1 (stereo not given)	none
Cc1c(Cl)cccc1NC(=O)NCc1ccncc1	none
c1ccc(-c2n[nH]c(-c3ccccn3)n2)nc1	MEP2-GFP yeast 180![may fluoresce violet], AGP1 TOR yeast inconclusive, RPL19A TOR yeast 13![may fluoresce violet], CIT2 TOR yeast inconclusive
CCOc1ccccc1NC(=S)N1CCN(c2cccc(OC)c2)CC1	none
COc1cccc(Nc2nc(N)c([N+](=O)[O-])c(N3CCOCC3)n2)c1	MEP2-GFP yeast 214[may fluoresce violet], CIT2 TOR yeast inconclusive
COc1cc(OC)cc(C(=O)Nn2cnnc2)c1	MEP2-GFP yeast 642[may fluoresce violet], CIT2 TOR yeast inconclusive
Cc1cccc(NC(=O)Nc2cc(C)on2)c1	MEP2-GFP yeast 242[may fluoresce violet], AGP1 TOR yeast inconclusive, RPL19A TOR yeast 14[may fluoresce violet], LAP4 TOR yeast inconclusive, CIT2 TOR yeast inconclusive
Cn1ccnc1C1CCCCN1C(=O)c1cc(COc2ccc(F)cc2Cl)on1 (stereo not given)	none
c1ccc(CC(Nc2ccccn2)c2ccccc2)cc1 (stereo not given)	none
Cc1cccc(C2=NN(c3ccc(Br)cc3)[C@@H](C(=O)N3CCOC3=O)[C@@H]2c2ccc(F)cc2)c1	MEP2-GFP yeast 296[may fluoresce violet], CIT2 TOR yeast inconclusive
COc1ccc(C(c2nnnn2CC2CCCO2)N2CCN(c3ccccc3)CC2)cc1 (stereo not given)	MEP2-GFP yeast 242[may fluoresce violet], CIT2 TOR yeast inconclusive (no result: RPL19A TOR yeast)
CC(=O)Nc1ccc(S(=O)(=O)Nc2cccc(-c3cn4c(n3)SCC4)c2)cc1	RPL19A TOR yeast 45[may fluoresce violet], CIT2 TOR yeast inconclusive
c1ccc(-c2nnc(-c3ccccn3)nn2)nc1	none
COCc1cc(=O)[nH]c(SCCS(=O)(=O)c2ccc(Cl)cc2Cl)n1	LAP4 TOR yeast 183
Cc1cc(C)n2nc(C(=O)NC(c3ccccc3)c3ccccc3)nc2n1	MEP2-GFP yeast 180
CCOC(=O)c1sc(Nc2nc3c(OC)cccc3s2)nc1C	MEP2-GFP yeast 247
CC(C)c1ccc(NC2CCCN(C(=O)CCCn3cncn3)C2)cc1 (stereo not given)	none
COC/C=C/C1=CC2=CC(=O)C(C)(OC(=O)C3CCCC3)C(=O)C2=CO1 (stereo not given)	MEP2-GFP yeast 175[may fluoresce violet], LAP4 TOR yeast 167[may fluoresce violet], CIT2 TOR yeast inconclusive
COc1cc(NC(=O)CSc2nncn2C)c(C)cc1[N+](=O)[O-]	none
O=S(=O)(c1ccc(Cl)cc1)c1snnc1-c1ccccc1	LAP4 TOR yeast 165 (no result: AGP1 TOR yeast)
CC(=O)c1cccc(Nc2nc(N3CCOCC3)nc(N3CCOCC3)n2)c1	MEP2-GFP yeast 226[may fluoresce violet], CIT2 TOR yeast inconclusive
CCCSc1ccc([C@@H]2[C@@H]3C(=O)N(C)C(=O)[C@@H]3[C@]3(C(=O)OC)CCCN23)cc1OC	none
Cc1ccc(S(=O)(=O)N(C)c2ccc(OC(=O)CN3C(=O)NC4(CCCC4)C3=O)cc2)cc1C	none
CN(C)S(=O)(=O)c1ccc(C(=O)/C=C/c2cccnc2)cc1	MEP2-GFP yeast 266[may fluoresce violet], AGP1 TOR yeast inconclusive, CIT2 TOR yeast inconclusive
CCc1ccc(C(=O)Cn2ncc(Cl)c(Cl)c2=O)cc1	MEP2-GFP yeast 196[may fluoresce violet], CIT2 TOR yeast inconclusive (no result: AGP1 TOR yeast)
CC(=O)Nc1ccc(NC(=O)CSc2ncc(C(=O)Nc3ccccc3)c(=O)n2C)cc1	LAP4 TOR yeast 168
Cc1csc(Nc2ccccc2C(F)(F)F)n1	MEP2-GFP yeast 230 (no result: RPL19A TOR yeast)
Cc1ccc(-c2noc(CCC(=O)NC3CC3)n2)cc1	none
Cc1cc(-c2cc(C(=O)NC3CCCC3)on2)nc(NC2CCCC2)n1	none
Cc1ccc(-c2ccc(CCC(=O)O)o2)cc1	LAP4 TOR yeast 158
Cc1ccc2c(c1)c1c(c(=O)n(-c3ccccc3C)c(=O)n1CC(=O)NCC1CCCO1)n2C (stereo not given)	RPL19A TOR yeast 46
N=C1S/C(=C\c2ccco2)C(=O)N1c1ccc2c(c1)OCO2	none
CCc1ccc(C2CC(c3ccco3)=NN2S(C)(=O)=O)cc1 (stereo not given)	MEP2-GFP yeast 215, CIT2 TOR yeast 156
O=C1OC(c2ccccc2)c2ccccc21 (stereo not given)	none
CCN(CC(=O)Nc1ccccc1C(F)(F)F)CC(=O)NC1CC1	none
O=S(=O)(c1ccc(N2CCOCC2)nc1)N(Cc1ccccn1)Cc1ccccn1	MEP2-GFP yeast 395[may fluoresce violet], CIT2 TOR yeast inconclusive
CC(C)COc1nc2ccccc2nc1C(C#N)C(=O)NC1CCCCC1 (stereo not given)	MEP2-GFP yeast 307[may fluoresce violet], CIT2 TOR yeast inconclusive (no result: RPL19A TOR yeast)
